The panel holds about 79,000 compounds, 15% with a hit somewhere; the sample as a whole holds those more often. The source made the active and inactive calls. Rule as the data show it: active = growth inhibition above about 70%; inactive = the rest.
Experiments:
[1] = NCI Yeast Anticancer Drug Screen. Data for the rad52 strain (AID 147);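 also: 0% = growth of vehicle-treated control cultures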; details: S. cerevisiae rad52 mutant growth inhibition, stronger effect = higher value
Summary of the method: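 The repair-mutant yeast strain was incubated with compounds, then growth was read and inhibition derived relative to vehicle.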

[2] = NCI Yeast Anticancer Drug Screen. Data for the wt1 strain (AID 149);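 also: 0% = growth of vehicle-treated wt1 cultures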; details: S. cerevisiae wt1 strain (SPY 50644) growth inhibition, stronger effect = higher value
Summary of the method: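 Readout: yeast growth inhibition, normalised to vehicle controls, in the wt1 strain exposed to test compounds.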

[3] = NCI Yeast Anticancer Drug Screen. Data for the rad50EPP+ strain (AID 151);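 also: 0% = growth of vehicle-treated control cultures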; details: S. cerevisiae rad50 mutant strain, stronger effect = higher value
Summary of the method: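 Vehicle-normalised growth inhibition; rad50EPP+ yeast strain, altered in DNA damage repair, compound-treated.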

[4] = NCI Yeast Anticancer Drug Screen. Data for the mgt1 strain (AID 153); details: S. cerevisiae mgt1 mutant growth inhibition, stronger effect = higher value
Summary of the method: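 Vehicle-normalized growth inhibition is determined in mgt1 yeast, a strain selected for a defined alteration in DNA repair or cell cycle control.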

[5] = NCI Yeast Anticancer Drug Screen. Data for the rad50 strain (AID 155);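 also: 0% = growth of vehicle-only cultures of the same strain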; details: S. cerevisiae rad50 strain growth inhibition, stronger effect = higher value
Summary of the method: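 Compounds were tested on a yeast strain with an engineered DNA damage repair alteration; the reported value is growth inhibition normalised to vehicle treatment.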

[6] = NCI Yeast Anticancer Drug Screen. Data for the mec2-1 strain (AID 157); details: S. cerevisiae mec2-1 strain, stronger effect = higher value
Summary of the method: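 Mutant yeast (mec2-1) grown with compound; growth inhibition relative to vehicle control reported.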

[7] = NCI Yeast Anticancer Drug Screen. Data for the rad14 strain (AID 159);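 also: 0% = growth of vehicle-treated control cultures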; details: S. cerevisiae rad14 strain growth inhibition, stronger effect = higher value
Summary of the method: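 Compound-treated yeast with a defined DNA-repair lesion; growth inhibition normalised to vehicle-treated cultures.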

[8] = NCI Yeast Anticancer Drug Screen. Data for the sgs1 mgt1 strain (AID 161);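 also: 0% = growth of cultures given vehicle only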; details: S. cerevisiae sgs1 mgt1 strain, stronger effect = higher value
Summary of the method: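 Compounds are added to genetically altered yeast, and growth is compared with cultures given vehicle alone to give percent inhibition.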

[9] = NCI Yeast Anticancer Drug Screen. Data for the CLN2oe strain (AID 163);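 also: 0% = growth of vehicle-only control cultures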; details: S. cerevisiae CLN2oe strain, stronger effect = higher value
Summary of the method: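 Compounds are applied to yeast harbouring a defined cell-cycle control change; reduced growth compared with vehicle-treated controls gives the value.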

[10] = NCI Yeast Anticancer Drug Screen. Data for the cln2 rad14 strain (AID 165);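 also: 0% = growth equal to vehicle treated cultures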; details: S. cerevisiae cln2 rad14 strain, stronger effect = higher value
Summary of the method: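 Readout is yeast growth inhibition versus vehicle-treated controls, using a strain with cln2 and rad14 alterations exposed to compound.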

[11] = NCI Yeast Anticancer Drug Screen. Data for the bub3 strain (AID 167); details: S. cerevisiae bub3 mutant strain, stronger effect = higher value
Summary of the method: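 Growth of a checkpoint-deficient yeast mutant is measured after compound exposure. Values represent inhibition relative to vehicle.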

[12] = NCI Yeast Anticancer Drug Screen. Data for the wt2 strain (AID 169);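 also: 0% = growth of vehicle-treated yeast cultures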; details: S. cerevisiae wt2 strain growth inhibition, stronger effect = higher value
Summary of the method: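 Against vehicle-treated controls, the growth of yeast exposed to each compound was compared, and the inhibition was recorded.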

[13] = NCI Yeast Anticancer Drug Screen. Data for the mlh1 strain (AID 171);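 also: 0% = growth of vehicle-treated control cultures of the same strain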; details: S. cerevisiae mlh1 strain growth inhibition, stronger effect = higher value
Summary of the method: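 Measured: yeast growth. Reference: vehicle-treated controls. Organism: strain with a defined alteration affecting DNA damage repair or cell cycle control, treated with compound.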

[14] = NCI Yeast Anticancer Drug Screen. Data for the sgs1 strain (AID 173);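 also: 0% = growth of vehicle-only control cultures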; details: S. cerevisiae sgs1 mutant, stronger effect = higher value
Summary of the method: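 Each compound was added to cultures of the altered yeast strain. Growth was recorded, and inhibition was derived by comparison with vehicle controls.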

[15] = NCI Yeast Anticancer Drug Screen. Data for the mlh1 rad18 strain (AID 175); details: S. cerevisiae mlh1 rad18 strain growth inhibition, stronger effect = higher value
Summary of the method: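 Genetically defined yeast (DNA repair-deficient) exposed to compounds; growth inhibition determined relative to vehicle.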

[16] = NCI Yeast Anticancer Drug Screen. Data for the rad18 strain (AID 177); details: S. cerevisiae rad18 mutant growth inhibition, stronger effect = higher value
Summary of the method: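 Vehicle-treated cultures served as the baseline for scoring compound-induced growth inhibition in DNA-repair-mutant yeast.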

[17] = at 5.0 µM (retest, dose inferred, filed as 0.5)
[18] = at 50.0 µM (retest, dose inferred, filed as 5.0)

Measured: growth inhibition

COc1cc(/C=C2\NC(=O)N(/C=C3\C(=O)Oc4ccccc4C3=O)C2=O)ccc1O
inactive: [1]; at 1.2 µM -3% | [1]; at 3.7 µM 1% | [1]; at 11.0 µM 16% | [2]; at 1.2 µM 2% | [2]; at 3.7 µM 3% | [2]; at 11.0 µM 3% | [2]; at 33.0 µM 63% | [3]; at 1.2 µM -1% | [3]; at 3.7 µM -1% | [3]; at 11.0 µM 1% | [3]; at 33.0 µM 4% | [3]; at 100.0 µM 3% | [4]; at 1.2 µM -3% | [4]; at 3.7 µM -3% | [4]; at 11.0 µM 4% | [4]; at 33.0 µM 62% | [5]; at 1.2 µM -6% | [5]; at 3.7 µM -17% | [5]; [17] -1% | [5]; at 11.0 µM -9% | [6]; at 1.2 µM -1% | [6]; at 3.7 µM -3% | [6]; [17] -4% | [6]; at 11.0 µM 5% | [6]; at 33.0 µM 68% | [7]; at 1.2 µM -2% | [7]; at 3.7 µM -2% | [7]; at 11.0 µM 3% | [7]; at 33.0 µM 64% | [8]; [17] -11% | [9]; at 1.2 µM 0% | [9]; at 3.7 µM 1% | [9]; at 11.0 µM 15% | [10]; [17] 38% | [11]; at 1.2 µM -3% | [11]; at 3.7 µM -2% | [11]; [17] -16% | [11]; at 11.0 µM 1% | [11]; at 33.0 µM 69% | [12]; at 1.2 µM -1% | [12]; at 3.7 µM 0% | [12]; at 11.0 µM 7% | [13]; at 1.2 µM -1% | [13]; at 3.7 µM 0% | [13]; at 11.0 µM 6% | [14]; at 1.2 µM -1% | [14]; at 3.7 µM -1% | [14]; at 11.0 µM 14% | [15]; [17] 4% | [16]; at 1.2 µM -1% | [16]; at 3.7 µM -3% | [16]; at 11.0 µM -1%
active: [1]; at 33.0 µM 79% | [1]; at 100.0 µM 96% | [2]; at 100.0 µM 95% | [4]; at 100.0 µM 94% | [5]; at 33.0 µM 75% | [5]; [18] 95% | [5]; at 50.0 µM 88.4% | [5]; at 100.0 µM 95% | [6]; [18] 97% | [6]; at 50.0 µM 77.5% | [6]; at 100.0 µM 96% | [7]; at 100.0 µM 93% | [8]; [18] 92% | [8]; at 50.0 µM 93.9% | [9]; at 33.0 µM 86% | [9]; at 100.0 µM 96% | [10]; [18] 94% | [10]; at 50.0 µM 90% | [11]; [18] 90% | [11]; at 50.0 µM 90.8% | [11]; at 100.0 µM 93% | [12]; at 33.0 µM 87% | [12]; at 100.0 µM 98% | [13]; at 33.0 µM 82% | [13]; at 100.0 µM 96% | [14]; at 33.0 µM 89% | [14]; at 100.0 µM 97% | [15]; [18] 95% | [15]; at 50.0 µM 89.5% | [16]; at 33.0 µM 77% | [16]; at 100.0 µM 94%

CN(C)c1nc(=Nc2cccc(Cl)c2)ss1
active: [1]; at 11.0 µM 89% | [1]; at 33.0 µM 99% | [1]; at 100.0 µM 99% | [2]; at 33.0 µM 99% | [2]; at 100.0 µM 99% | [3]; at 11.0 µM 92% | [3]; at 33.0 µM 99% | [3]; at 100.0 µM 99% | [4]; at 11.0 µM 98% | [4]; at 33.0 µM 99% | [4]; at 100.0 µM 99% | [5]; [17] 75% | [5]; at 11.0 µM 89% | [5]; at 33.0 µM 99% | [5]; [18] 99% | [5]; at 50.0 µM 99.5% | [5]; at 100.0 µM 99% | [6]; at 11.0 µM 96% | [6]; at 33.0 µM 100% | [6]; [18] 99% | [6]; at 50.0 µM 99.7% | [6]; at 100.0 µM 100% | [7]; at 11.0 µM 97% | [7]; at 33.0 µM 99% | [7]; at 100.0 µM 99% | [8]; [17] 90% | [8]; [18] 99% | [8]; at 50.0 µM 99.7% | [9]; at 11.0 µM 71% | [9]; at 33.0 µM 99% | [9]; at 100.0 µM 99% | [10]; [18] 99% | [10]; at 50.0 µM 99.4% | [11]; at 11.0 µM 98% | [11]; at 33.0 µM 99% | [11]; [18] 98% | [11]; at 50.0 µM 98.3% | [11]; at 100.0 µM 99% | [12]; at 11.0 µM 90% | [12]; at 33.0 µM 99% | [12]; at 100.0 µM 99% | [13]; at 11.0 µM 96% | [13]; at 33.0 µM 99% | [13]; at 100.0 µM 99% | [14]; at 11.0 µM 95% | [14]; at 33.0 µM 99% | [14]; at 100.0 µM 99% | [15]; [17] 89% | [15]; [18] 99% | [15]; at 50.0 µM 99.5% | [16]; at 11.0 µM 97% | [16]; at 33.0 µM 99% | [16]; at 100.0 µM 99%
inactive: [1]; at 1.2 µM 7% | [1]; at 3.7 µM 34% | [2]; at 1.2 µM 7% | [2]; at 3.7 µM 20% | [2]; at 11.0 µM 63% | [3]; at 1.2 µM 9% | [3]; at 3.7 µM 42% | [4]; at 1.2 µM 9% | [4]; at 3.7 µM 47% | [5]; at 1.2 µM 5% | [5]; at 3.7 µM 32% | [6]; at 1.2 µM 11% | [6]; at 3.7 µM 28% | [6]; [17] 56% | [7]; at 1.2 µM 6% | [7]; at 3.7 µM 30% | [9]; at 1.2 µM -5% | [9]; at 3.7 µM 11% | [10]; [17] 17% | [11]; at 1.2 µM 1% | [11]; at 3.7 µM 28% | [11]; [17] 69% | [12]; at 1.2 µM 9% | [12]; at 3.7 µM 32% | [13]; at 1.2 µM 11% | [13]; at 3.7 µM 50% | [14]; at 1.2 µM 15% | [14]; at 3.7 µM 52% | [16]; at 1.2 µM 12% | [16]; at 3.7 µM 48%
